# The campaign covered roughly 46,000 compounds. About 900 (2%) were called active. Roughly 1% stayed inconclusive and do not appear here. This excerpt belongs to a sample that is enriched for actives. Values without a mark were called inactive. Cut-off read from the data, not from the text of the source: active = ROS induction above about 79% (passing the limit was not always enough); inconclusive = no clear call, values can overlap the other calls.
# Test: ROS inducers in U2OS cancer cells, primary screen, cell-based, H2DCF-DA fluorescence (AID 624156);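 note: 0% = DMSO vehicle median and 100% = reference compound median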
# Conditions: at 10 µM, active compounds read high
row,SMILES,ROS induction (% of piperlongumine)
1,O=C(CCc1nc(-c2ccccc2Cl)no1)Nc1ccccc1[N+](=O)[O-],-1.7%
2,C[C@@H]1CN([C@H](C)CO)C(=O)Cc2cc(NC(=O)Cc3cn(C)c4ccccc34)ccc2O[C@@H]1CN(C)S(=O)(=O)c1ccccc1,18.9%
3,Cc1cc(-c2cccs2)c2c(N)c(C(=O)c3ccccc3)sc2n1,95.7% (active)
4,CNC(=O)NC(=O)CSc1ncnc2sc(-c3ccccc3)cc12,5.81%
5,C[C@@H]1CN([C@H](C)CO)C(=O)c2cc(NC(=O)NC3CCCCC3)ccc2O[C@H]1CN(C)S(C)(=O)=O,-3.72%
6,Cc1cccc(N2CCN(C(=O)CC3(CC4=NS(=O)(=O)c5ccccc5N4)CCCC3)CC2)c1C,172% (active)
7,NC(=O)N1CCc2ccccc21,6.65%
8,COC(=O)c1sccc1NC(=O)Cc1noc2ccc(C)cc12,-3.41%
9,CC1CCCC(C)N1C(=O)c1cc2c(s1)-c1ccccc1OC2 (stereo not given),-1.02%
10,CCN(CC)c1nc(C#N)nc(OC)n1,55.7%
11,COc1ccc(C2C(C(=O)N(C)c3ccc(C(C)C)cc3)CC(=O)N2c2ccc(OC)cc2)cc1 (stereo not given),16.7%
12,CC1CCC(NC(=O)c2ccccc2C(=O)O)CC1 (stereo not given),-7.64%
13,Cc1ccc2c(c1)c(-c1ccccc1)c(-c1ccccc1)n2CC(O)CNCc1ccco1 (stereo not given),4.62%
14,O=C1CSc2ccccc2N1Cc1ccc(Cl)cc1,2.65%
15,Cc1ccc(CNC(=O)c2nc3c(nnn3Cc3ccco3)c(=O)[nH]2)cc1,27.5%
16,FC(F)(F)c1cccc(NC(=S)Nc2cc(-c3cccs3)[nH]n2)c1,-6.71%
17,O=C(CCCCCCC(=O)Nc1ccccc1O)N/N=C/c1ccc(C(F)(F)F)cc1,7.34%
18,C[C@@H]1CN([C@@H](C)CO)C(=O)c2cc(NC(=O)CCCN(C)C)ccc2O[C@H]1CN(C)Cc1ccccc1,-15.8%
19,CC(C)(C)NC(=S)N1CCn2cccc2C1c1ccccc1F (stereo not given),2.09%
20,CCOC(=O)c1nnn2c3ccccc3c(=O)n(C)c12,38.4%
21,Cc1ccc(-n2c(SCC(=O)Nc3cccc(C)c3C)nc3ccccc3c2=O)cc1,-0.837%
22,C[C@@H]1CCCCO[C@@H](CN(C)C(=O)NC2CCCCC2)[C@@H](C)CN([C@H](C)CO)C(=O)c2cc(NC(=O)CCC(F)(F)F)ccc2O1,37.6%
23,Cc1c(S(=O)(=O)Nc2ccc(Cl)cc2)sc2ccc(Cl)cc12,-12.9%
24,COCCOC(=O)N1C(=O)[C@@]2(c3cc(C#CCC(C(=O)OC)C(=O)OC)ccc31)[C@H](c1ccc(OCCO)cc1)N1[C@H](c3ccccc3)[C@H](c3ccccc3)OC(=O)[C@H]1[C@@H]2C(N)=O,166% (active)
25,O=C1O[C@H](c2ccccc2)[C@H](c2ccccc2)N2[C@H]1[C@@H](C(=O)N1CCN(c3ncccn3)CC1)[C@]1(C(=O)Nc3ccccc31)[C@H]2c1ccc(OCCO)cc1,69.8%
26,CN1CCN(CC(O)COc2ccc3ccccc3c2)CC1 (stereo not given),-2.48%
27,C[C@@H]1CN([C@H](C)CO)C(=O)Cc2cc(NC(=O)Cc3ccccc3)ccc2O[C@@H]1CN(C)Cc1ccccc1,35.5%

row,SMILES,ROS induction (% of piperlongumine)
1,c1ccc(Cn2c3ccccc3c3nnc(SCc4ccc5nonc5c4)nc32)cc1,21.9%
2,CC(=O)Nc1ccc(Nc2c3c4c(cccc4[nH]c2=O)C(=O)c2ccccc2-3)cc1,105% (active)
3,CCOC(=O)/C(C#N)=c1/s/c(=C2/C=Cc3ccccc3N2CC)c(=O)n1CC,23.1%
4,COc1ccc(C2NNC(=S)S2)cc1 (stereo not given),-8.92%
5,C[C@@H]1CN([C@H](C)CO)C(=O)c2cccc(NC(=O)c3nc4ccccc4s3)c2O[C@H]1CN(C)Cc1ccccc1,10.3%
6,C=CCn1c(=S)sc2c(SCC(=O)N3CCc4ccccc43)ncnc21,-9.07%
7,CCc1cccc(NS(=O)(=O)c2cc(Br)cc3c2N(C(=O)C2CC2)CC3)c1,31.7%
8,CC1C=CCC2C(=O)N(c3cccc(Cl)c3)C(=O)C12 (stereo not given),-5.69%
9,C[C@@H]1CN([C@H](C)CO)C(=O)Cc2cc(NC(=O)Nc3ccccc3)ccc2O[C@@H]1CN(C)Cc1ccc(C(F)(F)F)cc1,23.2%
10,N#Cc1c(SCC(=O)Nc2ccccc2)ncc2cc3ccccc3nc12,192% (active)
11,COC(=O)c1ccc(-c2ccco2)n1CC(=O)NC1CCCC1,-2.05%
12,CC(C)(C)C(=O)CSc1nc2ccccc2c(=O)n1CC1CC1,120% (active)
13,Cc1ccc2nc(C)c3c(c2c1)N(c1ccccc1)CC3,50.9%
14,Cc1cc(C(=O)Nc2cccc3c2O[C@@H](CN(C)Cc2ccc(C(=O)Nc4ccccc4N)cc2)[C@H](C)CN([C@@H](C)CO)C3=O)n(C)n1,29%
15,COC(=O)C(CC#Cc1ccc2c(c1)[C@]1(C(=O)N2)[C@H](c2ccc(O)cc2)N2[C@H](c3ccccc3)[C@H](c3ccccc3)OC(=O)[C@H]2[C@@H]1C(=O)NC[C@H](O)c1ccccc1)C(=O)OC,16.4%
16,CC(C)C1N=C2c3ccccc3N=C(SCC(=O)c3ccc(Br)cc3)N2C1=O (stereo not given),63.2%
17,C[C@H]1CN([C@@H](C)CO)C(=O)Cc2cc(NC(=O)Cc3ccccc3)ccc2O[C@@H]1CN(C)Cc1ccc(Cl)c(Cl)c1,88.2% (active)
18,COc1ccc(C=NCc2ccc(OC)c(OC)c2)cc1OC,12.4%
19,O=S(=O)(NCc1csc(-c2cccnc2)n1)c1ccc2c(c1)CCCC2,5.59%
20,Cc1ccc(NC(=O)c2ccc(CSc3ccccn3)cc2)c(C)c1,-9.72%
21,COCc1cc(C)nc2sc(C(N)=O)c(N)c12,10.2%
22,Cc1ccc(S(=O)(=O)N(C)C[C@@H]2Oc3ccc(NC(=O)Cc4cn(C)c5ccccc45)cc3C(=O)N([C@@H](C)CO)C[C@@H]2C)cc1,-5.66%
23,Cc1cccc(N2CCN(C(=O)CCn3c(=S)[nH]c4cc5c(cc4c3=O)OCO5)CC2)c1C,8.61%
24,CCC(=O)Nc1ccccc1C(=O)Nc1ccccc1,10.3%
25,CN(C(=O)c1noc2c1CSc1ccccc1-2)c1cccc(C(F)(F)F)c1,-4.5%
26,Fc1ccc(NCc2cn(-c3ccccc3)nc2-c2cccs2)c(F)c1,-6.92%
27,CCCN(c1ccccc1OC)S(=O)(=O)c1cc(Br)cnc1N,1.12%

row,SMILES,ROS induction (% of piperlongumine)
1,Cc1noc(C)c1NC(=O)N(C)C[C@H]1Oc2ccc(NC(=O)C3CCCCC3)cc2CC(=O)N([C@@H](C)CO)C[C@H]1C,-5.41%
2,CCCNC(=O)Cn1c(=O)c2cccn2c2ccccc21,-9.02%
3,O=C1O[C@@H](c2ccccc2)[C@@H](c2ccccc2)N2[C@@H](c3ccccc3OCCO)[C@]3(C(=O)Nc4ccccc43)[C@@H](C(=O)N3CCCCCCC3)[C@H]12,108% (active)
4,O=C(N1CCCc2ccccc21)N1c2ccccc2Sc2ccccc21,-12.4%
5,CC(=NCc1ccc2c(c1)OCO2)C1=C(O)c2ccccc2C1=O,3.64%
6,C[C@@H]1CN([C@@H](C)CO)C(=O)Cc2cc(NC(=O)Cc3ccccc3)ccc2O[C@@H]1CN(C)Cc1ccc(Oc2ccccc2)cc1,115% (active)
7,CCn1c(SCC(=O)c2ccc(OC)cc2)nnc1-c1ccccc1F,-17.9%
8,C[C@@H]1CN([C@H](C)CO)C(=O)c2cc(NC(=O)Nc3ccc(C(F)(F)F)cc3)ccc2O[C@H]1CN(C)C(=O)Nc1ccccc1,23.2%
9,C=CC[C@]1(C(=O)NCC(O)CO)N=C(c2ccc(OCCCO)cc2)O[C@H]1c1ccccc1 (stereo not given in full),30.5%
10,Cc1cccc(NC(=O)c2nnn(-c3cccc(C(F)(F)F)c3)c2N)c1,-17.1%
11,CC(C)OC(=O)C1=c2s/c(=C\c3cccnc3)c(=O)n2C(N)=C(C#N)C1c1cccnc1 (stereo not given),104% (active)
12,COC(=O)c1c(C)n(CCNc2ccc([N+](=O)[O-])cc2)c2ccc(O)cc12,98.5% (active)
13,C[C@@H]1CN([C@H](C)CO)C(=O)Cc2cc(NC(=O)Cn3cnnn3)ccc2O[C@@H]1CN(C)S(=O)(=O)c1ccc(F)cc1,3.99%
14,COC(=O)c1ccccc1NC(=O)CSc1n[nH]c(-c2ccncc2)n1,-0.326%
15,C[C@@H]1CCCCO[C@@H](CN(C)Cc2ccncc2)[C@@H](C)CN([C@H](C)CO)C(=O)c2cc(NS(=O)(=O)c3cccs3)ccc2O1,104% (active)
16,O=C(Nc1nccs1)C1CCCN(C(=O)c2cnn(-c3ccccc3)c2-n2cccc2)C1 (stereo not given),4.87%
17,COc1ccccc1N(CC(=O)Nc1ccc(C(F)(F)F)cc1)S(C)(=O)=O,4.82%
18,CC1=C(C(=O)OC(C)C)C(c2cn(-c3ccccc3)nc2-c2ccc(OC(C)C)cc2)NC(=O)N1 (stereo not given),-3.28%
19,C[C@@H]1CN([C@H](C)CO)C(=O)c2cccc(NS(=O)(=O)c3ccc(F)cc3)c2O[C@H]1CN(C)Cc1ccc(Oc2ccccc2)cc1,102% (active)
20,O=C(CCCCC(=O)N/N=C/c1ccc[nH]1)NO,-11.8%
21,Cc1ccc2c(Sc3ccc(Cl)cc3)c(C(=O)NC3CCCC3)[nH]c2c1,-12.5%
22,C[C@H]1CN([C@@H](C)CO)C(=O)c2cccc(NS(=O)(=O)c3ccc(Cl)cc3)c2O[C@@H]1CN(C)Cc1ccc(Oc2ccccc2)cc1,23.2%
23,CO[C@H]1O[C@H](CO)[C@@H](OC(=O)Nc2ccccc2-c2ccccc2)[C@H](OC(=O)Nc2ccccc2)[C@H]1OC(=O)Nc1ccccc1,132% (active)
24,O=C(CSc1nc(-c2cccs2)cc(C(F)(F)F)n1)OCCCc1ccccc1,1.26%
25,Brc1ccc(/C=N/n2cnnc2SCc2ccccc2)cc1,2.37%
26,O=C(O)c1ccc(S(=O)(=O)c2ccc(Cl)cc2)cc1,-2.87%
